Laboratory results: PubChem BioAssay (EPA / NIEHS)
Records with an inconclusive call do not appear. Active and inactive are the calls of the source. The calls were made as follows, unless noted: active = hit-call score of the fitted dose curve at least 0.9, where 1 is the maximum; inactive = score below 0.9.

How the values were obtained:
[1] = CCTE_Shafer_MEA_dev_network_spike_duration_std: CCTE's Neural Network Formation Assay for Standard Deviation of Network Spike Duration, Shafer Lab (AID 2284052);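 also: area under curve of spike duration SD across recording days 5 to 12; hits are decreases in network spike duration SD versus DMSO vehicle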
Method in brief: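 Rat cortical cultures, 1.5 x 10^5 cells/well, exposed continuously from plating to DIV 12 with media/compound renewal at DIV 5, 9. Spontaneous activity recorded DIV 5/7/9/12, AxIS adaptive spike detector; AUC across days; negative direction vs DMSO.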

[2] = CCTE_Shafer_MEA_dev_per_network_spike_spike_number_mean: CCTE's Neural Network Formation Assay for Mean Number of Spikes in a Network Spike, Shafer Lab (AID 2284053)
Method in brief: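 Rat cortical primary cultures on 48-well MEA; compound from day 0, re-dosed with full media change DIV 5, 9. Recorded DIV 5, 7, 9, 12; spikes in 0.05 s window at network-spike peak ÷ total network spikes; AUC; loss vs DMSO.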

[3] = CCTE_Shafer_MEA_dev_per_network_spike_spike_percent: CCTE's Neural Network Formation Assay for Percent of Spikes in a Network Spike, Shafer Lab (AID 2284054)
Method in brief: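 Rat primary cortical neurons were grown on 48-well MEA plates (16 electrodes/well), exposed from plating day 0 through day 12, with treatment renewed on DIV 5 and 9. Percent of spikes within 0.05 s network-spike peaks was measured, summarised as AUC across days 5, 7, 9, 12.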

[4] = UKN5_HCS_SBAD2_cell_viability: Viability Assessment in the University of Konstanz (UKN) Leist Lab Neurite Outgrowth Assay in human iPSC-derived immature Dorsal Root Ganglia Neurons (UKN5) (AID 2284056)
Method in brief: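 iPSC-derived immature peripheral neurons (SBAD2) seeded on Matrigel with CHIR99021, SU5402 and DAPT, dosed 1 h later for 24 h. Viability from Hoechst H-33342 and calcein-AM live staining, high-content imaging; bidirectional fit versus DMSO.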

[5] = CCTE_Shafer_MEA_dev_LDH: CCTE's Lactate Dehydrogenase Assay for Cytotoxicity in the Neural Network Formation Assay, Shafer Lab (AID 2284068; active = hit-call score of the fitted dose curve at least 0.9, where 1 is the maximum;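 also: exposure for twelve days from plating with re-dosing on DIV 5 and 9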)
Method in brief: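 Rat cortical primary neurons, MEA culture; dosing day 0–12, full medium plus compound exchange DIV 5, 9. Read-out: LDH enzyme activity, spectrophotometric. DMSO = negative control/baseline; signal loss → cytotoxicity.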

[6] = UKN5_HCS_SBAD2_neurite_outgrowth: University of Konstanz (UKN) Leist Lab Neurite Outgrowth Assay in human iPSC-derived immature Dorsal Root Ganglia Neurons (UKN5) (AID 2284070); conditions: actives raise or lower the signal
Method in brief: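 SBAD2 neurons, 24 h compound treatment, calcein-AM neurite area via HCS imaging; DMSO baseline, gain or loss of signal.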

[7] = CCTE_Shafer_MEA_dev_mutual_information_norm: CCTE's Neural Network Formation Assay for Mutual Information Normalization, Shafer Lab (AID 2284091)
Method in brief: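 Primary rat cortical neurons on PEI-coated 48-well MEA plates, 1.5 x 10^5 cells/well, exposed from day 0 through day 12 with re-dosing at DIV 5 and 9. Mutual information between electrodes recorded days 5, 7, 9, 12; trapezoidal AUC, loss-of-signal fit versus DMSO.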

[8] = CCTE_Shafer_MEA_dev_correlation_coefficient_mean: CCTE's Neural Network Formation Assay for Mean Correlation Coefficient, Shafer Lab (AID 2284093)
Method in brief: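 Rat cortical cultures, 1.5 x 10^5 cells/well, dosed from day 0 for 12 days. Spontaneous spikes recorded DIV 5/7/9/12; electrode-pair correlation coefficients averaged, AUC taken. Fit in loss direction vs DMSO.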

[9] = UKN2_HCS_IMR90_neural_migration: University of Konstanz (UKN) Leist Lab Neural Crest Cell Migration Assay in human induced IMR90 Pluripotent Stem Cells (UKN2) (AID 2284204); conditions: actives raise or lower the signal
Method in brief: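 iPSC-derived IMR90 neural crest cells seeded around stoppers on PLO/laminin/fibronectin; migration started in N2-S medium with EGF/FGF, compounds added after 24 h for 24 h. Migration into cell-free area imaged after calcein-AM/Hoechst staining; bidirectional fit versus DMSO.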

[10] = UKN4_HCS_LUHMES_neurite_outgrowth: University of Konstanz (UKN) Leist Lab Neurite Outgrowth Assay in human LUHMES cells (UKN4) (AID 2284206); conditions: actives raise or lower the signal
Method in brief: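 2-day-differentiated LUHMES, 24 h cpd exposure, live calcein-AM + H-33342 stain, HCS fluorescence imaging of neurite area; DMSO = baseline, bidirectional fit.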

[11] = CCTE_Mundy_HCI_Cortical_Synap_Neur_Matur_NeuriteSpotCountPerNeuriteLength: CCTE's Synaptogenesis and Neurite Maturation Assay in rat cortical cells for Neurite Spot Count per Neurite Length, Mundy Lab (AID 2284210)
Method in brief: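 Rat primary cortical cultures, AraC added at DIV 5 to suppress glia; chemical exposure from DIV 7 to DIV 12. Fixed cells stained for MAP2 and synaptophysin plus Hoechst; synaptophysin puncta per neurite length quantified by high-content imaging, relative to DMSO.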

[12] = CCTE_Mundy_HCI_Cortical_NOG_NeuriteLength: CCTE's Neurite Outgrowth Assay in rat cortical cells for Neurite Length, Mundy Lab (AID 2284213)
Method in brief: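 Neurite length was read by high-content imaging of βIII-tubulin-labelled neurites in rat primary cortical cultures. Activity was fitted relative to DMSO.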

[13] = CCTE_Mundy_HCI_Cortical_Synap_Neur_Matur_NeuriteLength: CCTE's Synaptogenesis and Neurite Maturation Assay in rat cortical cells for Neurite Length, Mundy Lab (AID 2284214)
Method in brief: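 Neurite length in rat primary cortical cultures is imaged after MAP2, synaptophysin and Hoechst staining. Dosing starts DIV 7, ending DIV 12; DMSO serves as negative control and baseline.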

[14] = CCTE_Mundy_HCI_Cortical_Synap_Neur_Matur_SynapseCount: CCTE's Synaptogenesis and Neurite Maturation Assay in rat cortical cells for Synapse Count, Mundy Lab (AID 2284218)
Method in brief: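 Synapse count per neuron is measured in rat cortical neurons exposed to chemicals between DIV 7 and DIV 12, with glial growth arrested by AraC at DIV 5. Synaptophysin and MAP2 staining is imaged automatically; activity is fitted relative to DMSO.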

[15] = CCTE_Mundy_HCI_Cortical_Synap_Neur_Matur_CellBodySpotCount: CCTE's Synaptogenesis and Neurite Maturation Assay in rat cortical cells for Cell Body Spot Count, Mundy Lab (AID 2284223)
Method in brief: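 Read-out: cell body-associated synaptophysin puncta per neuron, imaged after MAP2, synaptophysin and Hoechst staining. Rat cortical cells, AraC DIV 5, chemical dosing DIV 7, fixation DIV 12. Activity fitted in positive direction relative to DMSO baseline.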

[16] = UKN4_HCS_LUHMES_cell_viability: Viability Assessment in the University of Konstanz (UKN) Leist Lab Neurite Outgrowth Assay in human LUHMES cells (UKN4) (AID 2284232)
Method in brief: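 Human dopaminergic-model LUHMES neurons were exposed to chemicals for 24 h after a 2-day differentiation. Viability was scored by imaging Hoechst H-33342 staining, with activity fitted in both directions relative to DMSO controls.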

[17] = UKN2_HCS_IMR90_cell_viability: Viability Assessment in the University of Konstanz (UKN) Leist Lab Neural Crest Cell Migration Assay in human induced IMR90 Pluripotent Stem Cells (UKN2) (AID 2284233);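 also: viability of neural crest cells differentiated from IMR90 iPSC measured by calcein-AM fluorescence imaging; cells exposed to compound for 24 h after a 24 h migration phase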
Method in brief: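 Neural crest cells derived from IMR90 iPSC migrate into a stopper-free zone for 24 h in EGF/FGF medium, then are exposed to compound for 24 h. Viability assessed by calcein-AM and Hoechst staining with high-content imaging, fitted bidirectionally versus DMSO.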

[18] = CCTE_Mundy_HCI_hNP1_Casp3_7: CCTE's Caspase-Glo 3/7 Assay in human neuroprogenitor cells for Apoptosis, Mundy Lab (AID 2284240)
Method in brief: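 Luminescent caspase-3/7 readout, 26.5 h post-dose, in human neural progenitor cells from WA09 embryonic stem cells. Cells grew 40–44 h at 37 °C, 5% CO2 before chemical addition. Activity analysed as signal increase over DMSO baseline.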

Measured: outcome

COC(=O)[C@H]1[C@@H](OC(=O)c2ccccc2)C[C@@H]2CC[C@H]1N2C
inactive: all assays above
